# A selection: hits, their analogues and other compounds. The true share with any hit is near 2.3%.
# USP1-UAF1 inh: blocks the human USP1/UAF1 deubiquitinase complex | O94782 | recombinant USP1/UAF1, Ub-Rhodamine cleavage fluorescence | Potency, µM (top dose mostly 57.1 µM), without a hit: at the highest dose activity change, negative = inhibition, hits mostly inhibitors | 390,000 compounds, 0.23% hits | AID 743255; further: potency means the concentration at half of the fitted maximal effect; nearly all actives have a fitted effect of over 60% in size
# Target sequence (O94782 whole entry, looked up): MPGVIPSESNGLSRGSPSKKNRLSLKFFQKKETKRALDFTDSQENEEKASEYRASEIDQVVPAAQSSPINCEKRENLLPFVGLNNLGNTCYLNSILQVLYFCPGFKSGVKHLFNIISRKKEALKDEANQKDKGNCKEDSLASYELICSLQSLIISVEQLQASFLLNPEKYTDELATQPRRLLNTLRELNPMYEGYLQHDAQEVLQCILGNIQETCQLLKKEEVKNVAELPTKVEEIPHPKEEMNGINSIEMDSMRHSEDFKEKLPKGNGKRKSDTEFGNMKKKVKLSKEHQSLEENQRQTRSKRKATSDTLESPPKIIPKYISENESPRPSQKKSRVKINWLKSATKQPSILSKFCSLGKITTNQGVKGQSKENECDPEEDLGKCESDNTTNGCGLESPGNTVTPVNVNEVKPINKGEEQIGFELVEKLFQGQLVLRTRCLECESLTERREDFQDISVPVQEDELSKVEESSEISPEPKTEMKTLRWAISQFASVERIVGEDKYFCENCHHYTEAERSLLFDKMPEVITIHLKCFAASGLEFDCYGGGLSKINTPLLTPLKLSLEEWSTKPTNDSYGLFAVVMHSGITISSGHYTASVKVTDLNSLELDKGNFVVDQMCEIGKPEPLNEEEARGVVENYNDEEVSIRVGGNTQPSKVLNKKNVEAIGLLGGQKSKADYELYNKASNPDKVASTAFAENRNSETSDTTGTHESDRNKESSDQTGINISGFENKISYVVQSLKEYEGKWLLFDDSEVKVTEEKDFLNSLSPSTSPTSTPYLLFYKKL
#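 USP1/UAF1 complex (1 nM) preincubated 15 min at room temperature with compound, then Ub-Rho substrate (150 nM final) added. Kinetic fluorescence at 480/540 nm over 6 reads at 60 s intervals; 50 mM HEPES pH 7.8, 0.5 mM EDTA, 0.1 mg/ml BSA, 1 mM TCEP, 0.01% Tween-20.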
# FBPA coupling cs: counter-screen for Giardia aldolase inhibitors: coupling enzyme system. coupling enzyme system counterscreen, AmpLite Red fluorescence. activity change, negative = inhibition, % at 58.2 µM, hits read low. 290,000 compounds, 0.67% hits; in the data active means activity change below about -30%
#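 Activity here indicates interference with the coupling reaction, not aldolase inhibition. Compounds at 57.5 uM final met coupling enzymes for 10 min at RT; substrate and AmpLite Red detection followed, with a 525/598 nm fluorescence read after 20 min.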
# Tau FP inhib: tau fibrillization inhibition (FP); P10636; K18 P301L tau heparin fibrillization, Alexa594 FP, 6 h; Potency, µM (series often up to 57.7 µM), for inactives: top-dose activity, negative = inhibition, usual class: inhibitors; 280,000 compounds, 0.39% hits; further: potency means the concentration at half of the fitted maximal effect; nearly all actives have a fitted effect of over 55% in size
#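 Read-out: fluorescence polarization of Alexa 594-labeled tau (0.24 uM), 555 nm excitation, 632 nm emission. Mixtures held 15 uM unlabeled K18 P301L, compound and 20 uM heparin, pH 7 acetate buffer, incubated 6 hr at 37 C.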
# Tau fluor counter: counter-screen for tau fibril formation inhibitors; tau K18 P301L Alexa594 fluorescence, heparin fibrillization; Potency, µM (series often up to 57.7 µM), without a hit: at the top dose activity change, negative = decrease; 280,000 compounds, 0.93% hits; further: potency means the concentration at half of the fitted maximal effect; nearly all actives have a fitted effect of over 55% in size
#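 Human K18 P301L tau (15 uM unlabeled plus 0.24 uM Alexa 594-labeled, final) in 100 mM sodium acetate pH 7 was mixed with compound and 20 uM heparin and incubated 6 hr at 37 C.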
# Tau fibril ThT: blocks human tau fibril formation measured by thioflavin T | P10636 | recombinant tau K18 P301L (four-repeat tau fragment), heparin-induced fibrillization, ThT fluorescence | Potency, µM (series often up to 57.4 µM), for inactives: top-dose activity, negative = inhibition, usual class: inhibitors | 270,000 compounds, 2.1% hits; further: potency means the concentration at half of the fitted maximal effect; nearly all actives have a fitted effect of over 55% in size
#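 Heparin-induced fibrillization of the P301L-mutant K18 repeat-domain fragment of human tau was followed by ThT binding in quantitative high-throughput format.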
# Numbers without * were called inactive; ? = inconclusive; . = not tested or not shown; ! = not confirmed by another sample; [ ] = remark or other dose. Unless noted, the call rests on the fitted dose curve; in most records, active means well fitted curve in the direction sought with a large enough effect; inconclusive means small, poorly fitted or top-dose-only effect, or another doubt; inactive means no such curve, though single readings can be large; an effect the other way counts as inactive or inconclusive. On the % scale 0 is the no-effect control and ±100 the full control effect.
SMILES,USP1-UAF1 inh,FBPA coupling cs,Tau FP inhib,Tau fluor counter,Tau fibril ThT
COc1ccc(C(CNC(=O)Nc2cccc(C)c2)N2CCN(C)CC2)cc1 (centres undefined),-22%,.,.,.,.
CN(C)S(=O)(=O)c1cccc(NC(=S)Nc2ccc(Cl)cc2Cl)c1,-19%,-12,-15%,-30%,-13%
CN(C)c1ccc(C(c2nnnn2C(C)(C)C)N2CCc3ccccc3C2)cc1 (centres undefined),.,1,5%,-10%,?
CCOC(=O)c1cccc(NC(=O)[C@@H](c2ccccc2)N2Cc3ccccc3C2=O)c1,-15%,.,-7%,-21%,-3%
CCCCC1=CC2=CC(=O)C(C)(OC(=O)CCc3ccccc3)C(=O)C2=CO1 (centres undefined),?,2,?,?,25µM*!
C#CCN(Cc1ccco1)C(=O)c1ccc(OC2CCN(Cc3ccccn3)CC2)cc1,-6%,.,.,.,.
CC(=O)C1=C(O)C(=O)N(c2ccc(S(N)(=O)=O)cc2)C1c1cccc([N+](=O)[O-])c1 (centres undefined),-12%,5,4%,-7%,-13%
C=CCc1cccc(CNc2nc3ccccc3n2CCC)c1O,-22%,-1,13%,14µM*[quencher],-16%
CN(C)c1ccc(/C=C2\SC(=S)N(Nc3ncc(C(F)(F)F)cc3Cl)C2=O)cc1,25µM*,-1,-14%,-14%,?
O=S(=O)(Nc1ccccc1N1CCCCC1)c1ccc(Cl)s1,?,-23,-3%,-30%,-21%
O=C(O)C(S)C(S)C(=O)O (centres undefined),6%,.,.,.,.
C=CCS(=O)(=O)c1cccc2cccnc12,-4%,-34*,-1%,6%,10%
CC1=CC(=O)C=C(C)C1=NOC(=O)/C=C\c1ccccc1,-3%,-16,?,-17%,16µM*
COc1ccc(-n2nc([N+](=O)[O-])c(=NCc3ccco3)n2O)cc1,-17%,0,1%,-29%,10µM*
O=C(NCCc1ccc(F)cc1)Nc1ccc([N+](=O)[O-])cc1,-23%,.,.,.,.
Cc1cc(Cl)ccc1N=c1ssnc1Cl,-17%,-1,22µM*,-27%,14µM*
CCCCCOc1ccc(/C=C/C(=O)Nc2sc3c(c2C(=O)OCC)CCC3)cc1OC,-9%,.,4%,-3%,-17%
Cc1cc(-c2nsc(=O)o2)c(S(C)(=O)=O)s1,?,3,?,-13%,32µM*
CCCCN1C(=O)Cc2c1nc(N)c1c(N)nc(N(CCC)CCC)c(C#N)c21,-4%,-11,2%,-25%,?
CCC1CN(C(=O)N2CCC(C(=O)N3CCN(c4ccccc4)CC3)CC2)c2ccccc2O1 (centres undefined),-4%,.,?,11µM*[quencher],?
O=C(Nc1ccc(Cl)cc1)Nc1ccccc1NS(=O)(=O)c1cccs1,-26%,4,?,14µM*[quencher],?
CC(=O)Oc1cc(-c2coc3cc(OC(C)=O)c(OC(C)=O)c(OC(C)=O)c3c2=O)cc(OC(C)=O)c1OC(C)=O,.,-51*,8.9µM*,?,3.5µM*
COCCNC(=O)CSc1nc2cc3c(cc2c(=O)n1CCCC(=O)NCc1ccc(OC)cc1)OCO3,-8%,2,1%,-11%,-14%
O=C(CCCc1nc(-c2ccco2)no1)Nc1ccccc1[N+](=O)[O-],-16%,.,-1%,-12%,-14%
COc1ccc(O)c(/C=c2/sc3nc4cc(C)c(C)cc4n3c2=O)c1,-17%,1,?,?,22µM*
SMILES,USP1-UAF1 inh,FBPA coupling cs,Tau FP inhib,Tau fluor counter,Tau fibril ThT
N#C/C(=C\c1ccc(-c2cc(Cl)ccc2Cl)o1)C(=O)Nc1ccccc1C(=O)O,-18%,.,-4%,-7%,7.1µM*
COC1=C(c2ccccc2)C(=O)c2ccccc2C1=O,14µM*,-33*,3%,-22%,?
CCOc1ccc(/C=C2\SC(=S)NC2=O)cc1OC,-24%,6,-4%,-18%,?
CC1=NN(C(N)=S)C(=O)C1N=Nc1ccc(O)cc1 (centres undefined),-17%,-1,-10%,-17%,13µM*
N#CC1=C(N)C2=C(N3CCCCC3)CCCC2C1(C#N)C#N (centres undefined),-5%,-14,?,?,32µM*
CCN(CC)c1ccc(/C=C(\C#N)c2nc(-c3cccs3)c(NC(C)=O)s2)cc1,.,-8,?,6.3µM*[quencher],?
COc1nc(Nc2ccc(O)cc2)nc(OC(C(F)(F)F)C(F)(F)F)n1,?,-2,7%,?,4%
CC#CCN1c2ccccc2[C@]23C[C@@H](C(=O)OC)N(S(=O)(=O)c4c(C)noc4C)C2=NC(C(=O)OC)=C(C(=O)OC)[C@H]13,.,2,1%[11.6 µM],4%[11.6 µM],?
Cc1ccc(-c2csc(NC(=O)c3ccc(Br)cc3)c2C(=O)O)cc1,?,-30*,.,.,.
NC(Cc1ccccc1)C(O)c1ccco1 (centres undefined),.,-2,.,.,.
COc1ccc2oc(=O)c(-c3csc(/C(C#N)=C/c4ccc(F)cc4)n3)cc2c1,-18%,.,5%,-12%,-16%
Cn1nc(C(F)(F)F)c2cc(C(=O)Nc3ccc(C(F)(F)F)cc3)sc21,-11%,-2,28µM*,?,.
CCOc1ccc(CCNC(=O)COC(=O)c2nn(C)c(=O)c3ccccc23)cc1OCC,-13%,.,.,.,.
O=c1c2c([N+](=O)[O-])cc([N+](=O)[O-])cc2sn1-c1ccc(Br)cc1,5%,0,22µM*,?,14µM*
O=C(NC(Cc1c[nH]c2ccccc12)C(=O)O)c1cccs1 (centres undefined),3%,8,-4%,-3%,-3%
Oc1c(/C=C/C=C/C=Nc2ccccc2)sc(=S)n1Cc1ccccc1,?,-10,?,?,1.8µM*
Cc1cc(=O)n2[nH]c(-c3ccsc3-n3c(C)ccc3C)cc2n1,?,-7,?,?,.
Cc1ccc2c(c1)c1c(c(=O)n(Cc3ccccc3)c(=O)n1Cc1cccc(F)c1)n2C,-18%,.,-7%,-9%,8%
Cn1c(SCc2ccccc2)nnc1-c1ccc(O)cc1,3%,6,.,.,.
CCCCCNC(=O)c1c[nH]c2ccc(S(=O)(=O)N3CCC(C)CC3)cc2c1=O,-17%,.,7.9µM*,?,12%
